PubChem BioAssay (NCATS)
Results filed as inconclusive are left out. Activity calls are given as the source filed them. Calls come from the whole dose curve; as a rule, active = well fitted curve in the direction sought with a large enough effect; inconclusive = small, poorly fitted or top-dose-only effect, or another doubt; inactive = no such curve, though single readings can be large; an effect the other way counts as inactive or inconclusive.

What was measured:
[1] = Quantitative High-Throughput drug screen in 47 multiple myeloma cell lines against the NCATS MIPE library collection: ARD_JJKsccE7 cell viability assay (AID 1918929; note: potency is the fitted concentration of half-maximal effect)
Summary of the method: (§1)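 Approved and investigational drugs from MIPE 4.0 were added by pin tool to 500 cells per well. After 48 hours at 37C, ATP-based CellTiter-Glo luminescence indicated remaining viability.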

[2] = Quantitative High-Throughput drug screen in 47 multiple myeloma cell lines against the NCATS MIPE library collection: KMM1_JCRB cell viability assay (AID 1918960); note: nearly all actives have a fitted effect of over 30% in size; note: potency is the fitted concentration of half-maximal effect
Summary of the method: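 Here, 48 h treatment with MIPE 4.0 agents at 37 °C preceded an ATP luminescence read. Plating density was 500 cells per well.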

[3] = Quantitative High-Throughput drug screen in 47 multiple myeloma cell lines against the NCATS MIPE library collection: KHM11_PLB cell viability assay (AID 1918962); note: nearly all actives have a fitted effect of over 35% in size
Summary of the method: (§2)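 CellTiter-Glo luminescence (ATP) after 48 h compound exposure, 37C/5% CO2; 500 cells/well; MIPE 4.0 approved/investigational drugs pinned in; DMSO = 100%, media only = 0% viability.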

[4] = Quantitative High-Throughput drug screen in 47 multiple myeloma cell lines against the NCATS MIPE library collection: JIM3_ECACC cell viability assay (AID 1918963; note: nearly all actives have a fitted effect of over 35% in size; note: potency is the fitted concentration of half-maximal effect)
Summary of the method: as §2

[5] = Quantitative High-Throughput drug screen in 47 multiple myeloma cell lines against the NCATS MIPE library collection: Karpas620_DSMZ cell viability assay (AID 1918959); note: nearly all actives have a fitted effect of over 30% in size; note: potency is the fitted concentration of half-maximal effect
Summary of the method: as §2

[6] = Quantitative High-Throughput drug screen in 47 multiple myeloma cell lines against the NCATS MIPE library collection: JJN3_DSMZ cell viability assay (AID 1918966; note: potency is the fitted concentration of half-maximal effect; nearly all actives have a fitted effect of over 50% in size)
Summary of the method: as §1

[7] = Quantitative High-Throughput drug screen in 47 multiple myeloma cell lines against the NCATS MIPE library collection: JIM1_ECACC cell viability assay (AID 1918964)
Summary of the method: as §1

[8] = Quantitative High-Throughput drug screen in 47 multiple myeloma cell lines against the NCATS MIPE library collection: INA6_PLB cell viability assay (AID 1918965; note: potency is the fitted concentration of half-maximal effect; nearly all actives have a fitted effect of over 55% in size)
Summary of the method: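 Myeloma cells (500 per well) were exposed to MIPE 4.0 compounds by pin transfer and incubated 48 hours at 37C, 5% CO2. Viability was read as ATP by CellTiter-Glo luminescence, normalised to DMSO (100%) and media-only (0%) wells.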

Q: For `O=c1cc(-c2ccccc2)oc2cc(O)cc(O)c12`, which Potency [1] is on record?
A: 26.4 µM (active)

Q: And the Potency [2]?
A: 20.9 µM (active)

Q: And the Potency [3]?
A: inactive

Q: What about the Potency [4] of the same molecule?
A: 16.6 µM (active)

Q: Which Potency [5] does the source give for `COC(=O)C1=CO[C@@H](O)[C@@H]2C(CO)=CC[C@@H]12` here?
A: 23.5 µM (active)

Q: What about the Potency [4] of the same molecule?
A: 23.5 µM (active)

Q: What about the Potency [6] of the same molecule?
A: 11.8 µM (active)

Q: For `COc1ccc2c(Oc3ccc(NC(=O)c4c(C)n(CC(C)(C)O)n(-c5ccccc5)c4=O)nc3)ccnc2c1`, which Potency [5] is on record?
A: inactive

Q: What about the Potency [4] of the same molecule?
A: inactive

Q: What about the Potency [7] of the same molecule?
A: inactive

Q: What does the source list for `CC1(C)Cc2c(sc(NC(=S)NC(=O)c3ccccc3)c2C(=O)O)CO1`?
A: Potency [5]: 5.9 µM (active); Potency [3]: inactive

Q: With `Cc1ccc(/C=N/NC(=O)c2ccccc2Oc2ccccc2)o1` as the molecule, how does the Potency [4] read?
A: 23.5 µM (active)

Q: And the Potency [8]?
A: 16.6 µM (active)

Q: With `OC[C@H]1O[C@@H](Oc2cc(O)cc(C=Cc3ccc(O)cc3)c2)[C@H](O)[C@@H](O)[C@H]1O` as the molecule, how does the Potency [5] read?
A: inactive

Q: And the Potency [4]?
A: inactive

Q: With `CC=CCC(C)C(O)C1C(=O)NC(CC)C(=O)N(C)CC(=O)N(C)C(CC(C)C)C(=O)NC(C(C)C)C(=O)N(C)C(CC(C)C)C(=O)NC(C)C(=O)NC(C)C(=O)N(C)C(CC(C)C)C(=O)N(C)C(CC(C)C)C(=O)N(C)C(C(C)C)C(=O)N1C` (stereo unspecified) as the molecule, how does the Potency [2] read?
A: inactive

Q: For `Cc1c(NC(=O)c2ccc(C(C)(C)C)cc2)cccc1-c1cn(C)c(=O)c(Nc2ccc(C(=O)N3CCOCC3)cc2)n1`, which Potency [5] is on record?
A: 9.35 µM (active)

Q: What about the Potency [2] of the same molecule?
A: 6.62 µM (active)

Q: And the Potency [3]?
A: inactive

Q: And the Potency [4]?
A: 13.2 µM (active)

Q: And the Potency [6]?
A: 14.8 µM (active)

Q: What does the source list for `Cn1cc(C=C2C(=O)Nc3cccnc32)c2ccccc21`?
A: Potency [5]: inactive; Potency [4]: 16.6 µM (active)

Q: Which Potency [4] does the source give for `O=c1cc(-c2cccc3c2Sc2ccccc2S3)oc(N2CCOCC2)c1` here?
A: 16.6 µM (active)

Q: And the Potency [8]?
A: 18.7 µM (active)
